Experimental data taken from PubChem BioAssay (NCI).
This is part of a sample that, as a whole, favours compounds with a hit. Of some 83,000 tested, about 20% had one in any assay.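 96-well plates, one dose, 48 hours. Percent growth reported; active if below 10.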 Calls of active or inactive are those of the source.

Experiments:
Assay in all cases: NCI-60 one-dose screen, 48 h (100 = growth as untreated, 0 = no growth, -100 = all killed)
[1] = tested on: NCI-H23 lung; conditions: 10 µM unless noted
[2] = tested on: NCI-H226 lung; conditions: 10 µM unless noted
[3] = tested on: NCI-H322M lung; conditions: 10 µM unless noted
[4] = tested on: HOP-62 NSCLC; conditions: 10 µM unless noted
[5] = tested on: NCI-H460 lung; conditions: 10 µM unless noted
[6] = tested on: HOP-92 NSCLC; conditions: 10 µM unless noted
[7] = tested on: A549/ATCC NSCLC; conditions: 10 µM unless noted
[8] = tested on: COLO 205 colon; conditions: 10 µM unless noted
[9] = tested on: 786-0 renal; conditions: 10 µM unless noted
[10] = tested on: NCI-H522 lung; conditions: 10 µM

Measured: growth

Fc1ccc(-c2nn3c(-c4cc(C(F)(F)F)cc(C(F)(F)F)c4)nnc3s2)cc1
active: [2] 6.11% | [4] -11.5% | [5] 4.16% | [6] -20.5%
inactive: [1] 45.5% | [3] 56.3% | [7] 33.3% | [8] 73.1%

N#Cc1c(-c2ccccc2)cc(-c2ccccc2)n(CCCCC(=O)O)c1=O
inactive: [1] 90% | [2] 91% | [3] 98.6% | [5] 102% | [6] 93.7% | [7] 94.7% | [9] 93.7% | [8] 108%

O=C1Nc2ccc(Cl)cc2/C1=C/c1cccs1
inactive: [1] 88.9% | [2] 88.7% | [3] 90.5% | [5] 93.4% | [6] 93.7% | [10] 96.2% | [9] 108% | [8] 117%

CCCCCN(CCCCC)CCCNc1c2c(nc3ccc(Cl)cc13)CCCC2
inactive: [1] 30.7% | [2] 50.8% | [3] 73.8% | [4] 44.3% | [5] 34% | [7] 31.8%
active: [6] -6.23% | [8] -11%

COc1ccc(C(=O)COc2ccc(/C=C3\Oc4ccc5ccccc5c4C3=O)cc2)cc1
inactive: [1] 90.7% | [2] 107% | [3] 100% | [5] 110% | [6] 94.9% | [10] 64% | [9] 106% | [8] 121%

COC(=O)Nc1ccc2ccc3c(NC(=O)OC)ccc4ccc1c2c43 (tested in a mixture with another compound)
inactive: [1] 65% | [2] 83.3% | [3] 65% | [5] 26.5% | [7] 41.2% | [9] 60% | [8] 30.8%
active: [6] 9.3%

C[C@]12CC[C@H](O)CC1=CC[C@@H]1[C@@H]2CC[C@]2(C)C(c3cccnc3)=CC[C@@H]12
inactive: [1] 68.3% | [2] 58.5% | [3] 84.1% | [5] 66.5% | [6] 72.3% | [10] 35.7% | [9] 36.9% | [8] 95.1%

Cc1cc(C)nc(NS(=O)(=O)c2ccc(Nc3nc4nc(SCc5ccccc5)nc(-c5ccc(O)cc5)c4c(=O)[nH]3)cc2)n1
active: [6] -9.71%
inactive: [1] 106% | [2] 93.8% | [3] 111% | [5] 107% | [7] 98% | [9] 97% | [8] 103%

CCOC(=O)c1sc(NC(=O)COc2ccc(/C=C3\CCc4cc(OC)ccc4C3=O)cc2)nc1C
inactive: [1] 96.6% | [2] 92.2% | [3] 96.5% | [5] 111% | [6] 106% | [9] 90.7% | [8] 137%
active: [10] -2.75%

O=C1C2C(C(=O)N1CC[Se][Se]CCN1C(=O)C3C(C1=O)[C@H]1C=C[C@@H]3C1)[C@H]1C=C[C@@H]2C1 (some centres undefined)
active: [1] -9.33% | [2] -46.9% | [3] 2.77% | [4] -80.1% | [5] -14.9% | [6] -74.4% | [7] -28.4% | [9] -84% | [8] -86.6%

Cc1ccc(-c2c3c(N)nc(-c4ccncc4)nc3nc3c2c(C)nn3-c2ccccc2)cc1
inactive: [1] 56.4% | [2] 44.9% | [3] 70.3% | [5] 28.5% | [7] 17.8% | [9] 80.8% | [8] 18.1%
active: [6] -7.02%

CCOC(=O)Nc1ccc2c3c(cccc13)-c1ccccc1-2
inactive: [1] 42.8% | [2] 63.1% | [3] 50.6% | [5] 19.2% | [6] 81.6% | [7] 47% | [9] 44.1% | [8] 24.3%

FC(F)(F)c1cc(-c2nnc3n2N=C(N2CCCC2)CS3)cc(C(F)(F)F)c1
inactive: [1] 62.7% | [2] 58.4% | [3] 99% | [4] 37.7% | [5] 58.1% | [6] 37.4% | [7] 60.4% | [8] 98.1%

O=C(Nc1nn2c(-c3cc(C(F)(F)F)cc(C(F)(F)F)c3)nnc2s1)C1CCCC1
active: [1] -2.97% | [2] 9.1% | [3] 4.33% | [4] 8.91% | [5] 3.63% | [6] -24.2% | [7] 7.1% | [8] -82.5%

COc1ccc(CC(=O)Nc2nn3c(-c4cc(C(F)(F)F)cc(C(F)(F)F)c4)nnc3s2)cc1
inactive: [1] 35.2% | [2] 62.8% | [3] 90.6% | [4] 98.9% | [5] 56.6% | [6] 15.4% | [7] 78.1% | [8] 104%

Nc1nc(Nc2ccccc2SSc2ccccc2Nc2nc(N)nc(C(Cl)(Cl)Cl)n2)nc(C(Cl)(Cl)Cl)n1
inactive: [1] 54% | [2] 64.6% | [3] 75.3% | [5] 69.6% | [6] 131% | [9] 70% | [8] 114%
active: [7] -42.5%

COc1cccc(-c2nc(-c3ccc(N)cc3)co2)c1
inactive: [1] 106% | [2] 94.2% | [3] 102% | [5] 115% | [6] 86.8% | [7] 84.9% | [9] 94.4% | [8] 141%

CC1CN(CC(O)c2ccc(Br)cc2)CCO1 (centres undefined)
inactive: [1] 104% | [2] 109% | [3] 107% | [5] 108% | [6] 82.5% | [7] 102% | [9] 102% | [8] 98.1%

COc1cc(/C=C/C(=O)CC(=O)/C=C/c2ccc(OC(=O)C3C4CC5CC(C4)CC3C5)c(OC)c2)ccc1OC(=O)C1C2CC3CC(C2)CC1C3 (centres undefined)
inactive: [1] 104% | [2] 123% | [3] 92.9% | [5] 120% | [6] 65.5% | [7] 102% | [9] 104% | [8] 110%

O=C(O)C1CCN(S(=O)(=O)c2ccc(-c3ccccc3)cc2)CC1
inactive: [1] 98.3% | [2] 90.6% | [3] 124% | [5] 112% | [6] 90.8% | [10] 92.9% | [9] 103% | [8] 111%

Cn1ccnc1C(=O)/C=C/c1ccc(C(=O)Nc2nc3ccccc3[nH]2)cc1
inactive: [1] 23.3% | [2] 82.4% | [3] 43.8% | [5] 10.9% | [6] 52.8% | [10] 58.6% | [9] 23.6% | [8] 55.1%

COc1cccc(/C=N/Nc2nc3ccccc3s2)c1OC
inactive: [1] 101% | [2] 83.3% | [3] 76% | [5] 34.5% | [6] 74.5% | [7] 69.1% | [9] 82.1% | [8] 71.6%

O=C(CC(C(=O)c1ccccc1)N1CCN(Cc2ccccc2)CC1)c1ccccc1 (centres undefined)
inactive: [1] 84% | [2] 104% | [3] 112% | [5] 104% | [6] 80.7% | [7] 98% | [9] 95.8% | [8] 70.3%

Nc1nc(NC2CC2)c2ncn(C3C=CC(CO)C3)c2n1 (centres undefined)
inactive: [1] 107% | [2] 91.4% | [3] 94% | [5] 118% | [6] 97% | [7] 108% | [9] 107% | [8] 121%

COc1cc(-c2nnc(-c3nc(-c4cc(OC)c(OC)c(OC)c4)n4ccccc34)o2)ccc1N
inactive: [1] 67.7% | [2] 83% | [3] 83.1% | [5] 68.3% | [6] 29.2% | [7] 28.2% | [9] 68.6% | [8] 88.7%

CCC(=O)Nc1cc2c(cc1Cl)-c1ccccc1C2
inactive: [1] 89.1% | [2] 81.7% | [3] 106% | [5] 98.2% | [6] 76.9% | [7] 94.2% | [9] 91.5% | [8] 99.4%

O=c1ncc(-c2ccc(C(F)(F)F)cc2)c(NC2CCCCCC2)[nH]1
inactive: [1] 64.9% | [2] 71.5% | [3] 90.9% | [5] 55.1% | [10] 29% | [9] 76.7% | [8] 46.2%
active: [6] -2.61%

c1ccc(-c2nc(Nc3nccnn3)c3ccccc3n2)cc1
inactive: [1] 90.4% | [2] 87.5% | [3] 98.1% | [5] 101% | [6] 105% | [7] 102% | [9] 96.9% | [8] 107%

CCOC(=O)N1CCC(N=C2CSc3nnc(-c4cc(C(F)(F)F)cc(C(F)(F)F)c4)n3N2)CC1
active: [4] -4.27% | [8] -9.91%
inactive: [1] 15.3% | [2] 29.4% | [3] 67.4% | [5] 18.2% | [6] 19.9% | [7] 21.5%

COc1cc(OC)c2c(c1Cl)O[C@]1(C2=O)C(OCc2ccccc2)=CC(=O)C[C@H]1C
inactive: [1] 20.9% | [2] 45.8% | [3] 36.4% | [9] 37.8%
active: [5] 6.23% | [6] -16.7% | [10] -24.7% | [8] -32.6%

O=C(NC1CCCCC1)c1ccc(Nc2ncnc3c2cnn3-c2ccccc2)cc1
inactive: [1] 72% | [2] 19.1% | [3] 64% | [5] 42.2% | [6] 37.7% | [7] 16.6% | [9] 72.1% | [8] 65.4%
